One may read the inhibition as the change of the read-out against control, counted positive when it falls.

The source made the active and inactive calls.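 Rule for the calls, unless noted: active = differentiation response of at least 50%, scaled between solvent and reference control, from cells with both markers; inactive = the rest.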

We go through 13 compounds from PubChem BioAssay.

A short description of test [1]: reduced mouse 2C T cell binding to pMHC/ICAM-1 vesicles – MLPCN validation set, flow cytometry, LFA-1/ICAM-1 modulator project, pilot screen (AID 2523;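 active = response below a set limit, under 55% cells CD8-positive and vesicle-bound, and CD8 cells' 90th-percentile brightness under 279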;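 for vesicle binding response: mean PE anti-B7-1 fluorescence of CD8+ cells relative to row control; 100% = QL9-loaded vesicles with DMSO vehicle in the same plate row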). To be noted: 2C mouse CD8+ T cells, at 7 µM, stronger effect = lower value; double positive events: measured here: CD8+/vesicle+ event percentage. For orientation: A flow cytometer gives signals particle by particle.
Test [2] has as its target Integrin beta-1 (Homo sapiens) + Integrin alpha-4 (Homo sapiens) (UniProt P13612+P05556). As to the kind of experiment: alpha4beta1 integrin LIBS antibody binding reduction – U937 cells, HUTS-21 mAb, flow cytometry, validation set, VLA-4 allosteric modulator project, pilot screen (AID 2674;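 active = inhibition above 50%, about 3 SD of the validation set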;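 note: antibody binding induced by the VLA-4 ligand LDV present at three times its Kd; 0% = LDV ligand with antibody and no compound and 100% = antibody without LDV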). Conditions: HUTS-21 LIBS mAb binding, at 6.7 µM, stronger effect = higher value, binding induced by LDV ligand.

Test [3] is described as follows: calorie-restriction mimetic ROS inhibitors, yeast – validation compound set, pilot screen (AID 2706;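 active = superoxide response below 65% of plate, a cut near 3 SD across the whole screen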;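 note: yeast exposed to compound for one week at 30 degrees C before staining; 100% = mean of all compound wells on the same plate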). Conditions: S. cerevisiae aging, superoxide DHE fluorescence; at 10 µM, stronger effect = lower value.
In test [4] the target is Beta-adrenergic receptor kinase 1 (Homo sapiens) (UniProt P25098). In words: GRK2 binders displacing RNA aptamer, biochemical, validation, human GRK2, bead flow cytometry (AID 488806;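 active = aptamer binding inhibition above 30%, about 3 SD of noise from non-fluorescent compounds; inactive = inhibition at or below 30%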). To be noted: bead-bound GRK2, FAM-aptamer displacement, at 10 µM, stronger effect = higher value.
Test [5] addresses Beta-2 adrenergic receptor (Homo sapiens) (UniProt P07550). As to the kind of experiment: agonist-induced loss of surface beta2AR – cell-based, FAP fluorogen, flow cytometry, validation set, pilot screen (AID 504459;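 active = percent response above 42, roughly 3 SD of non-fluorescent test compounds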;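 note: agonist-driven loss of surface beta2AR via internalization measured by FAP dye flow cytometry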). Conditions: Am2.2-beta2AR cells, at 10 µM, stronger effect = higher value.
The target of test [6] is AP-2 complex subunit beta (Homo sapiens) (UniProt P63010). In words: beta-arrestin/AP2 interaction blockers – biochemical, validation set, GST-AP2 beads, flow cytometry, pilot screen (AID 504541;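 active = inhibition above 54%, about 3 SD of non-fluorescent compounds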;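 note: AP2 carries R879A mutation and is captured from E. coli lysate; bead-bound FITC arrestin peptide fluorescence measuring arrestin peptide binding to AP2; 0% = DMSO wells and 100% = excess unlabeled arrestin peptide control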). Conditions: FITC arrestin peptide, at 10 µM, stronger effect = higher value, AP2 beta2 appendage fragment, R879A mutant.
Test [7] can be described thus: cytosolic pH regulators acting via V-ATPase – S. cerevisiae, pHLuorin, HTS validation (AID 504600; in the data active = response above about 15%;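 note: plate controls were DMSO for no effect and reference compound for full effect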). To be noted: V-ATPase proton transport, at 10 µM, stronger effect = higher value.
For test [8], the system named is anti-desmoglein-3 scFv antibody binding to human DSG3. In words: blockers of pathogenic pemphigus antibody–desmoglein-3 binding – biochemical, validation compound set, bead-based, flow cytometry, pilot screen (AID 588368;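 active = binding below the plate cutoff, the plate median minus 3 SD, with a reading above zero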;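 note: signal is the median channel fluorescence of bead-bound GFP antibody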). Conditions: Protein G beads, DSG3-Fc, scFv-GFP binding, at 10 µM, stronger effect = lower value.
Test [9] can be described thus: Nile Red efflux blockade in pump-expressing yeast – validation compound set, multiplex, phenotypic, pilot screen (AID 588506;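 active = efflux inhibition above 0.42, the validation set average plus 4 SD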;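 note: Nile Red retained in cells so higher fluorescence means more efflux inhibition; 0 = negative control wells and 1 = enniatin B 25 µM full block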). To be noted: S. cerevisiae pump-expressing triplex, Nile Red efflux flow cytometry; at 10 µM; stronger effect = higher value; the pumps come from Candida albicans.
Test [10] concerns the target ATP-binding cassette sub-family B member 6 (Homo sapiens) (UniProt Q9NP58). In words: blockers of ABCB6-driven porphyrin uptake – K562-ABCB6 cells, flow cytometry, validation set, pilot screen (AID 588550;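 active = inhibition above the screen-wide mean plus 3 SD, about 51%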;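 note: 0% = DMSO wells and 100% = benzethonium chloride 70 µM positive control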). Conditions: K562-ABCB6 porphyrin accumulation, 1 h, at 10 µM, stronger effect = higher value.
The nature of test [11]: AML differentiation inducers, ER-HoxA9 marrow cells – cell-based, GFP/MAC1 double positive, flow cytometry, validation set, primary screen (AID 588685).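 Note: compound exposure lasts four days before antibody staining and flow analysis; 0% = DMSO wells and 100% = 5 µM fulvestrant positive control.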 To be noted: stronger effect = higher value, normalized: vehicle 0, fulvestrant 100.

Sequence of Integrin beta-1 (Homo sapiens) + Integrin alpha-4 (Homo sapiens) (P05556 whole entry, looked up): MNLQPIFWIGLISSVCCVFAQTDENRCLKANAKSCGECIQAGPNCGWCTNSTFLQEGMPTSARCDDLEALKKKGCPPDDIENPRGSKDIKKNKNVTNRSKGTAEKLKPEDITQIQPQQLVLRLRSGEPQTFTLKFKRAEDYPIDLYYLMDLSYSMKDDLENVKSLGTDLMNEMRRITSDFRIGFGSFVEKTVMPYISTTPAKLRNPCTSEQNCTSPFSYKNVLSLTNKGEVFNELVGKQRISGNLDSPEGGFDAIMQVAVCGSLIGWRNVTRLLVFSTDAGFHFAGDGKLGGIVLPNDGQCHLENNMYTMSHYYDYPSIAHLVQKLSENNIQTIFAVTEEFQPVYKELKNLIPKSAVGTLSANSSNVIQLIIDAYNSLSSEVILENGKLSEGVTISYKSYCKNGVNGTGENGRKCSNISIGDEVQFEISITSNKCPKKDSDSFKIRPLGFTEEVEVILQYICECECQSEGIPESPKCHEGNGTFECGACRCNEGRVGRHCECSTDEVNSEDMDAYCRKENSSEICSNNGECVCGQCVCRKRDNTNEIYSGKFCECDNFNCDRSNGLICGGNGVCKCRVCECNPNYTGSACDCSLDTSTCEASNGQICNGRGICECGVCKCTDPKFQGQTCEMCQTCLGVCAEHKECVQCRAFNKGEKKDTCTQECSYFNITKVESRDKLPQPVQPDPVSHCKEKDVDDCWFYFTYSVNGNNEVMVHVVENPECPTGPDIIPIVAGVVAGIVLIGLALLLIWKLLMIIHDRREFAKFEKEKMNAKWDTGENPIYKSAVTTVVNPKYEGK
Sequence of Integrin beta-1 (Homo sapiens) + Integrin alpha-4 (Homo sapiens) (P13612 whole entry, looked up): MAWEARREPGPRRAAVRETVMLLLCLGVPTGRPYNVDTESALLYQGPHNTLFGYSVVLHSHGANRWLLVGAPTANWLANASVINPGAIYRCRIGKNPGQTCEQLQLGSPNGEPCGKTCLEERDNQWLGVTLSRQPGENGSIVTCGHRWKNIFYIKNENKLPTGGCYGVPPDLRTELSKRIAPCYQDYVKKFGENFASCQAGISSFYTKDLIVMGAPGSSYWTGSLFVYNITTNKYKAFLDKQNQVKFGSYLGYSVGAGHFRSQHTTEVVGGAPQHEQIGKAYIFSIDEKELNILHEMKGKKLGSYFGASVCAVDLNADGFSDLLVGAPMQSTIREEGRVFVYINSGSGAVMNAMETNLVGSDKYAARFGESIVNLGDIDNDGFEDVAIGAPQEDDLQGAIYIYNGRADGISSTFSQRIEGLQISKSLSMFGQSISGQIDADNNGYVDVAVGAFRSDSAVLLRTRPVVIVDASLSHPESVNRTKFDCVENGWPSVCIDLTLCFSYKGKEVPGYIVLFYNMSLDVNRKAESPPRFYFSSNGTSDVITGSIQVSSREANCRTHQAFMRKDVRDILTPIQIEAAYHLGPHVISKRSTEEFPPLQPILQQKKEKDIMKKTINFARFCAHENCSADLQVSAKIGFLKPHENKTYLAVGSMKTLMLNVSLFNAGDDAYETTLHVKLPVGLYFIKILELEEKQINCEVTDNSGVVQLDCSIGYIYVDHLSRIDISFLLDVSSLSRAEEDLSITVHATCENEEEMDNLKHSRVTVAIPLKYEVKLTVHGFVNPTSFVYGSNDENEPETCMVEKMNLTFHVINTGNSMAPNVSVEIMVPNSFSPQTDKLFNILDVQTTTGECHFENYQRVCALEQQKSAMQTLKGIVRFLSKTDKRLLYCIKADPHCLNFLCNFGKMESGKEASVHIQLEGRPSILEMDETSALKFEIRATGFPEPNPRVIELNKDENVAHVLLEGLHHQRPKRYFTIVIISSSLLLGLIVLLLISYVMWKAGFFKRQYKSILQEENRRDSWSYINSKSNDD
Sequence of Beta-2 adrenergic receptor (Homo sapiens) (P07550 whole entry, looked up): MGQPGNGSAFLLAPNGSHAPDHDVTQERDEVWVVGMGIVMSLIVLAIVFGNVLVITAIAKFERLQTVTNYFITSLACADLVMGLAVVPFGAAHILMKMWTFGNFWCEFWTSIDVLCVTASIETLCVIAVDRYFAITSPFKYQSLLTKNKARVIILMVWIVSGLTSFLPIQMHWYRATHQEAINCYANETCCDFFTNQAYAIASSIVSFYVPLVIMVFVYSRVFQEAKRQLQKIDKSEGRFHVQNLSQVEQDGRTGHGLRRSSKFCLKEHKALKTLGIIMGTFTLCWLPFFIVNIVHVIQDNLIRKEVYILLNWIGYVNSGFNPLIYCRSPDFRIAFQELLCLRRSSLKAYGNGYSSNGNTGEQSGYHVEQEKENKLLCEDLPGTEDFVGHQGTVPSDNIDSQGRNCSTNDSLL
Sequence of Beta-adrenergic receptor kinase 1 (Homo sapiens) (P25098 whole entry, looked up): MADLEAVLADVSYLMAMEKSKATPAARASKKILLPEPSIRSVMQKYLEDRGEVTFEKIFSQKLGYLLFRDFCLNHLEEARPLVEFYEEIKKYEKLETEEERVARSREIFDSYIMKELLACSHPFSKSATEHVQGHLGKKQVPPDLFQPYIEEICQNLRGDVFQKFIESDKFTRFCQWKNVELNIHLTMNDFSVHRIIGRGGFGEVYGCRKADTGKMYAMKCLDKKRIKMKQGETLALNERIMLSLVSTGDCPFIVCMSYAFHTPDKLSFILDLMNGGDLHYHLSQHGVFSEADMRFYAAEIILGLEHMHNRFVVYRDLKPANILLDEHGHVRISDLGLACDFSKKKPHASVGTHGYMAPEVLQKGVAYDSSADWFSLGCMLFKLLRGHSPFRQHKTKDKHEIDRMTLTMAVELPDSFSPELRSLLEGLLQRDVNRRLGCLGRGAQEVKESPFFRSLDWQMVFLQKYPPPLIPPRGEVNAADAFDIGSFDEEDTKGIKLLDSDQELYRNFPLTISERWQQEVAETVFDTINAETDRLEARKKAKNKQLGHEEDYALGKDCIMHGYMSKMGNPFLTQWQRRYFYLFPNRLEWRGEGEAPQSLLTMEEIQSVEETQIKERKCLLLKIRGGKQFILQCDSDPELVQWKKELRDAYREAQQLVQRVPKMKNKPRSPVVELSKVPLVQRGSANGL
Sequence of AP-2 complex subunit beta (Homo sapiens) (P63010 whole entry, looked up, the tested form may be a part, one chain of several): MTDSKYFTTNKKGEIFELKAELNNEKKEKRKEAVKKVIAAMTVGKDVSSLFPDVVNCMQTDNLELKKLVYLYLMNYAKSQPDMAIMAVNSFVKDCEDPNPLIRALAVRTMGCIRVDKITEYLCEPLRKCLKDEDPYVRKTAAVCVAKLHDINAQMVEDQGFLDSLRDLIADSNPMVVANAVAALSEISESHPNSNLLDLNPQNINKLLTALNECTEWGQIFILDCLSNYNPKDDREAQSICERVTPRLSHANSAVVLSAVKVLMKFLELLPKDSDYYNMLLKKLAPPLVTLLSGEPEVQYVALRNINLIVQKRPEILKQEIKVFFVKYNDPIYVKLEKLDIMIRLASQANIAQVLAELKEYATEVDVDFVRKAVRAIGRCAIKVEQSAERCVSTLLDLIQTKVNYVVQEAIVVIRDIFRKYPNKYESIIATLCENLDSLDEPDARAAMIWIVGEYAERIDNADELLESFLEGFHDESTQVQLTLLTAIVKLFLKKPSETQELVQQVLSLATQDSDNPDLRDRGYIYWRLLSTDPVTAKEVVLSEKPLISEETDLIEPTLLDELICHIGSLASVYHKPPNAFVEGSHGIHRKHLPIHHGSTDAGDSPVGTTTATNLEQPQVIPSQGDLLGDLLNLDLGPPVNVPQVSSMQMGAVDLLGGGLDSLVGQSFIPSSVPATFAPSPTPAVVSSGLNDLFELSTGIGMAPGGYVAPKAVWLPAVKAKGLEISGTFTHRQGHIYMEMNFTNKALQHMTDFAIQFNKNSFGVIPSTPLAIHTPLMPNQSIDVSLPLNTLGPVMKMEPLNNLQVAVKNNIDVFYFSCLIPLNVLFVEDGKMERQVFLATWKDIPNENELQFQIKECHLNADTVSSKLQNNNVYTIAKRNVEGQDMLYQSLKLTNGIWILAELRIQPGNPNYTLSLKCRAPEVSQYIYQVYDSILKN
Sequence of ATP-binding cassette sub-family B member 6 (Homo sapiens) (Q9NP58 whole entry, looked up): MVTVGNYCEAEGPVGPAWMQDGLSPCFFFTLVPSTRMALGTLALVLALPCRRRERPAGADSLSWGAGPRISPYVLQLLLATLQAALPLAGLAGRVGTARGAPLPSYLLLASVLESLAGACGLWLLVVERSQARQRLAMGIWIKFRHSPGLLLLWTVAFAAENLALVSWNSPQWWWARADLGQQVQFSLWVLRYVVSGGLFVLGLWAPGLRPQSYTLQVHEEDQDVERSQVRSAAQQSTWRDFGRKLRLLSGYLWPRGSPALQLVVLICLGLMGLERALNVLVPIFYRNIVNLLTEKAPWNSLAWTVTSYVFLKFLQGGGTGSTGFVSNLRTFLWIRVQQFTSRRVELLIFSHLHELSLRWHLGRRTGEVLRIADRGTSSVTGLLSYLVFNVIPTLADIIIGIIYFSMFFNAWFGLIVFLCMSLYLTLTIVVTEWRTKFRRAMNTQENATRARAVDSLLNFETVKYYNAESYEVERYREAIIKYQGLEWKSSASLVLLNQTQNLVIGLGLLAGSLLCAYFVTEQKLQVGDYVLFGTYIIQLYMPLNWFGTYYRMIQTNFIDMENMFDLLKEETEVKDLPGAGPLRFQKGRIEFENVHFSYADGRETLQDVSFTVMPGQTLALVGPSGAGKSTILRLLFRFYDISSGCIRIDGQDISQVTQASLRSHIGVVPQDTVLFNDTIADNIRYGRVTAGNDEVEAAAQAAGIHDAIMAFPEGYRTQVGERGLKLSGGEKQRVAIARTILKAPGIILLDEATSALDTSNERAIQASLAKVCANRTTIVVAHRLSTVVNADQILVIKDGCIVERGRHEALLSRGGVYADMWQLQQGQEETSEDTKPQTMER

In turn, `C=C(C)c1nc2cc(OC)c(OC)cc2c(=O)o1` registered a double positive events in [1] of 66.2%. Besides, the vesicle binding response in [1] was 181% (inactive). Moreover, the figures for the inhibition in test [2], in test [6] and in test [10] were -9.06% (inactive), 0.91% (inactive) and 11% (inactive), respectively. Moreover, the superoxide response (% of plate) in [3] is 96.8% (inactive). In [4], the aptamer binding inhibition is 0% (inactive). The response in test [5] is -1.85% (inactive); in [7], 2.81% (inactive). For the same compound, the binding (% of control) in [8] is 105% (inactive). Besides, in [9], the efflux inhibition (fraction of control) is -0.46 (inactive). Moreover, the differentiation response in test [11] was 9.01% (inactive).
Regarding `COc1cc(OC)c(C2C(C#N)=C(N)OC3=C2C(=O)CC(C)(C)C3)cc1OC` (stereo unspecified), the double positive events in [1] worked out at 59.9%. Besides, in test [1], the vesicle binding response was 137% (inactive). Further, the inhibition in test [2] was 5.61% (inactive); in test [6] it was 5.17% (inactive); in [10] it was 13% (inactive). Further, in test [3], the superoxide response (% of plate) was 109% (inactive). Further, the aptamer binding inhibition in test [4] is 2% (inactive). In addition, the response in test [5] is 10.6% (inactive); in [7], -1.86% (inactive). Also, in test [8], the binding (% of control) is 102% (inactive). Further, in [9], the efflux inhibition (fraction of control) is -0.38 (inactive). Moreover, in test [11], the differentiation response is -11.9% (inactive).
Turning to `COC(=O)c1cc(-c2c(C)oc3cc(OC)ccc3c2=O)c(C)o1`, the double positive events in test [1] is 59.2%. In addition, the vesicle binding response in test [1] is 199% (inactive). Further, the inhibition in [2] was 2.3% (inactive); in [6] it was 2.24% (inactive); in test [10] it was 8% (inactive). Besides, the superoxide response (% of plate) in test [3] is 96.8% (inactive). The aptamer binding inhibition in [4] was 1% (inactive). Moreover, the response in [5] is 7.03% (inactive); in test [7] it was 1.93% (inactive). Moreover, the binding (% of control) in test [8] was 105% (inactive). Also, the efflux inhibition (fraction of control) in [9] is -0.1 (inactive). The differentiation response in test [11] is 18.4% (inactive).
Take `Cc1ccc2c(c1)c1c(n2C)C(=O)CCC1`: the double positive events in test [1] is 57.6%. Moreover, the vesicle binding response in [1] is 126% (inactive). Also, the inhibition in test [2] was -7.79% (inactive); in test [6], -3.89% (inactive); in [10] it was 0% (inactive). Further, the superoxide response (% of plate) in [3] was 86.4% (inactive). In addition, in test [4], the aptamer binding inhibition was 2% (inactive). Moreover, the values for the response in [5] and in test [7] were 6.59% (inactive) and -3.07% (inactive), respectively. Further, the binding (% of control) in test [8] is 97.9% (inactive). Further, the efflux inhibition (fraction of control) in test [9] is 0.41 (inactive). For the same compound, the differentiation response in test [11] is -8.96% (inactive).
Compound `CC(=O)O[C@H]1CC[C@H]2[C@@H]3CCc4cc(O)ccc4[C@H]3CC[C@]12C` returned a double positive events in test [1] of 58.2%. For the same compound, in test [1], the vesicle binding response is 234% (inactive). Besides, the inhibition was 15.9% (inactive) in [2], 6.38% (inactive) in test [6] and 5% (inactive) in test [10]. Moreover, the superoxide response (% of plate) in test [3] was 80.4% (inactive). Further, the aptamer binding inhibition in test [4] was 1% (inactive). The response in [5] is -33% (inactive); in test [7] it was 2.35% (inactive). In addition, in [8], the binding (% of control) is 101% (inactive). Further, the efflux inhibition (fraction of control) in [9] was 0.21 (inactive). Besides, the differentiation response in [11] was -1.05% (inactive).
As for `COc1ccc(CCNC(=O)CC(c2ccccc2)c2cccc(C)c2O)cc1OC` (stereo unspecified), the double positive events in test [1] is 62.6%. Further, in test [1], the vesicle binding response is 190% (inactive). Further, the results for the inhibition in test [2], in [6] and in test [10] were 16.2% (inactive), -1.67% (inactive) and 10% (inactive), respectively. Besides, the superoxide response (% of plate) in test [3] was 96.3% (inactive). Moreover, in test [4], the aptamer binding inhibition is 1% (inactive). The figures for the response in [5] and in test [7] were 5.7% (inactive) and 1.13% (inactive), respectively. Besides, the binding (% of control) in test [8] was 101% (inactive). The efflux inhibition (fraction of control) in test [9] is -0.46 (inactive). The differentiation response in [11] was -3.28% (inactive).
Consider `O=C(Nc1cccc(-c2nc3ncccc3o2)c1)c1ccccc1`, for which, in test [1], the double positive events turned out to be 56.1%. In [1], the vesicle binding response was 159% (inactive). For the same compound, the inhibition is 2.3% (inactive) in [2], -1.86% (inactive) in test [6] and 0% (inactive) in test [10]. The superoxide response (% of plate) in test [3] was 106% (inactive). Besides, in test [4], the aptamer binding inhibition is 1% (inactive). In addition, the response in test [5] is 17.2% (inactive); in test [7], 7.44% (inactive). The binding (% of control) in test [8] is 102% (inactive). For the same compound, the efflux inhibition (fraction of control) in test [9] is -0.06 (inactive). Further, the differentiation response in test [11] is -16.8% (inactive).
For `CC(=O)c1cn(C)c(=O)[nH]c1=O`, the double positive events in test [1] was found to be 60.8%. Also, the vesicle binding response in test [1] was 243% (inactive). The inhibition in [2] was -7.25% (inactive); in test [6], -5.48% (inactive); in [10], 2% (inactive). Besides, in test [3], the superoxide response (% of plate) is 103% (inactive). Besides, the aptamer binding inhibition in [4] is 3% (inactive). Besides, the response in test [5] is 72.3% (active); in [7], 0.64% (inactive). In addition, the binding (% of control) in test [8] is 107% (inactive). The efflux inhibition (fraction of control) in test [9] is -0.24 (inactive). Also, the differentiation response in [11] was -8.8% (inactive).
With `O=C(NCCc1cccc(F)c1)[C@@H]1CSC2c3ccccc3C(=O)N21` (stereo partly specified), in [1], the double positive events is 63.2%. Moreover, the vesicle binding response in [1] was 251% (inactive). The results for the inhibition in test [2], in test [6] and in test [10] were 5.03% (inactive), -1.7% (inactive) and 7% (inactive), respectively. The superoxide response (% of plate) in test [3] was 97.1% (inactive). In test [4], the aptamer binding inhibition was 5% (inactive). For the same compound, the response is 1.99% (inactive) in [5] and 0.26% (inactive) in test [7]. The binding (% of control) in test [8] was 101% (inactive). Besides, in test [9], the efflux inhibition (fraction of control) is 0.12 (inactive). Moreover, the differentiation response in [11] was 2.4% (inactive).
In the case of `CCc1cccc(OC2OC(CO)C(O)C(O)C2NC(C)=O)c1` (stereo unspecified), in test [1], the double positive events turned out to be 69.6%. Moreover, in test [1], the vesicle binding response was 308% (inactive). Also, the inhibition in [2] was -5.38% (inactive); in test [6] it was -1.83% (inactive); in test [10] it was 7% (inactive). Moreover, in test [3], the superoxide response (% of plate) was 98.7% (inactive). Besides, in test [4], the aptamer binding inhibition was 1% (inactive). The response in test [5] was -16.8% (inactive); in test [7] it was 4.31% (inactive). Besides, the binding (% of control) in test [8] was 103% (inactive). Moreover, the efflux inhibition (fraction of control) in test [9] is -0.13 (inactive). In addition, the differentiation response in test [11] was 0.92% (inactive).
As to `CC(C)C1Cc2[nH]c(=O)c(C(=O)O)cc2CO1` (stereo unspecified), the double positive events in test [1] is 64.9%. The vesicle binding response in [1] is 1810% (inactive). Besides, the inhibition in [2] was 25.5% (inactive); in test [6], -1.16% (inactive); in test [10], 10% (inactive). Further, in test [3], the superoxide response (% of plate) is 95.9% (inactive). Also, the aptamer binding inhibition in test [4] is 4% (inactive). Moreover, the response was -2.38% (inactive) in [5] and -0.04% (inactive) in [7]. For the same compound, the binding (% of control) in [8] was 94.2% (inactive). Moreover, the efflux inhibition (fraction of control) in test [9] was -0.1 (inactive). Besides, in test [11], the differentiation response is 3.18% (inactive).
For `CN1CCN(C2=Nc3cc(Cl)ccc3Nc3ccccc32)CC1`, the double positive events in test [1] stood at 61.7%. Moreover, the vesicle binding response in test [1] was 222% (inactive). Moreover, the inhibition is 31.2% (inactive) in test [2], 9.21% (inactive) in [6] and -2% (inactive) in [10]. Moreover, the superoxide response (% of plate) in [3] is 84.7% (inactive). For the same compound, the aptamer binding inhibition in test [4] was -4% (inactive). In addition, the response is -25% (inactive) in [5] and 6.59% (inactive) in test [7]. Besides, in [8], the binding (% of control) is 102% (inactive). Besides, the efflux inhibition (fraction of control) in [9] is 0.04 (inactive). Besides, the differentiation response in test [11] is -5.97% (inactive).
In test [1], `CCOc1ccccc1Oc1coc2cc(OCC(=O)O)ccc2c1=O` returned a double positive events of 63.5%. Also, in test [1], the vesicle binding response was 156% (inactive). Moreover, the inhibition in test [2] is 1.44% (inactive); in [6], -11% (inactive); in test [10], -2% (inactive). Besides, in [3], the superoxide response (% of plate) is 111% (inactive). In addition, the aptamer binding inhibition in test [4] was 10% (inactive). The response in test [5] is -21.7% (inactive); in test [7], 5.03% (inactive). The binding (% of control) in test [8] was 106% (inactive). In test [9], the efflux inhibition (fraction of control) was -0.09 (inactive). In addition, the differentiation response in [11] was -8.93% (inactive).
